Test results from PubChem BioAssay AID1159580 (chemical genetic matrix, 2015).
“And” between values parts separate entries of the source, which are not always exact repeats. Equal values may be shown once. Screen size: about 5,500 compounds; about 2,000 (36%) were called active. Not shown: some 18% with an inconclusive outcome. No stated cut-off is given here; in the data, active means normalized growth mostly below about 0.91 (no sharp cut-off); inconclusive means no clear call, values can overlap the other calls; inactive means mostly above about 0.92. This is one part of the list.

Assay: chemical genetic growth profiling, strain panel (AID 1159580);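 further: tested at 20 µM; growth read once vehicle control cultures reached saturation at 30 °C; 1 = growth at the plate median or of vehicle wells; lower values mean less growth of the strain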
Details: S. cerevisiae deletion strains, growth OD

Measured: normalized growth

CC(C)NCC(O)c1cc(O)cc(O)c1 (stereo not drawn)
inactive: locus YAL013W, strain DEP1, active compounds read low 1.03 | locus YAL021C, strain ccr4, active compounds read low 0.974 | locus YAL026C, strain drs2, active compounds read low 1 | locus YAL030W, strain snc1, active compounds read low 0.994 | locus YAL040C, strain CLN3, active compounds read low 1.02 | locus YBL061C, strain skt5, active compounds read low 0.991 | locus YBR009C, strain hhf1, active compounds read low 1.01 | locus YBR021W, strain FUR4, active compounds read low 1.02 | locus YBR023C, strain chs3, active compounds read low 0.984 | locus YBR171W, strain sec66, active compounds read low 0.998 | locus YBR229C, strain ROT2, active compounds read low 1 | locus YBR231C, strain swc5, active compounds read low 0.993 | locus YBR279W, strain paf1, active compounds read low 0.992 | locus YCL011C, strain gbp2, active compounds read low 0.982 | locus YCL016C, strain dcc1, active compounds read low 0.976 | locus YCL029C, strain bik1, active compounds read low 0.983 | locus YCL061C, strain MRC1 (second series), active compounds read low 1.01 | locus YCL061C, strain MRC1, active compounds read low 0.991 | locus YCL069W, strain vba3, active compounds read low 0.992 | locus YCR088W, strain abp1, active compounds read low 0.994 | locus YDL005C, strain med2, active compounds read low 1 | locus YDL035C, strain GPR1, active compounds read low 1.01 | locus YDL040C, strain nat1, active compounds read low 0.994 | locus YDL074C, strain BRE1, active compounds read low 1.01 | locus YDL101C, strain DUN1, active compounds read low 1 | locus YDL134C, strain PPH21, active compounds read low 1.01 | locus YDL185W, strain tfp1, active compounds read low 0.964 | locus YDL192W, strain arf1, active compounds read low 0.984 | locus YDR001C, strain nth1, active compounds read low 0.983 | locus YDR069C, strain doa4, active compounds read low 1.01 | locus YDR101C, strain arx1, active compounds read low 1.02 | locus YDR137W, strain rgp1, active compounds read low 0.977 | locus YDR150W, strain NUM1, active compounds read low 0.996 | locus YDR159W, strain sac3, active compounds read low 1.03 | locus YDR162C, strain NBP2, active compounds read low 1.01 | locus YDR195W, strain ref2 0.982 | locus YDR297W, strain sur2, active compounds read low 0.989 | locus YDR318W, strain mcm21, active compounds read low 0.982 | locus YDR334W, strain swr1, active compounds read low 0.974 | locus YDR335W, strain msn5, active compounds read low 1 | locus YDR363W, strain ESC2, active compounds read low 1.05 | locus YDR388W, active compounds read low 1 | locus YDR392W, strain spt3, active compounds read low 0.928 | locus YDR502C, strain sam2, active compounds read low 0.993 | locus YEL003W, strain gim4, active compounds read low 1 | locus YEL037C, strain rad23, active compounds read low 0.989 | locus YEL061C, strain CIN8 (second series), active compounds read low 0.98 | locus YEL061C, strain CIN8, active compounds read low 0.995 | locus YER002W, strain NOP16, active compounds read low 0.991 | locus YER015W, strain faa2, active compounds read low 0.988 | locus YER016W, strain bim1, active compounds read low 0.999 | locus YER110C, active compounds read low 0.973 | locus YER111C, strain swi4, active compounds read low 0.978 | locus YER155C, strain BEM2 (second series), active compounds read low 1 | locus YER155C, strain BEM2, active compounds read low 1 | locus YER167W, strain BCK2, active compounds read low 0.995 | locus YFR010W, strain ubp6, active compounds read low 0.992 | locus YGL078C, strain dbp3, active compounds read low 0.969 | locus YGL086W, strain mad1, active compounds read low 1.01 | locus YGL167C, strain pmr1, active compounds read low 0.991 | locus YGL173C, strain kem1, active compounds read low 1 | locus YGL227W, strain vid30, active compounds read low 0.995 | locus YGL240W, strain doc1, active compounds read low 1.01 | locus YGL248W, strain PDE1, active compounds read low 1 | locus YGL253W, strain hxk2, active compounds read low 0.974 | locus YGR135W, strain pre9, active compounds read low 0.949 | locus YGR229C, strain SMI1, active compounds read low 1.03 | locus YGR252W, strain gcn5, active compounds read low 0.963 | locus YHR013C, strain ard1, active compounds read low 0.961 | locus YHR027C, strain rpn1, active compounds read low 1.02 | locus YHR030C, strain SLT2, active compounds read low 1.01 and 0.952 | locus YHR079C, strain IRE1 (second series), active compounds read low 0.988 | locus YHR079C, strain IRE1, active compounds read low 0.964 | locus YHR094C, strain hxt1, active compounds read low 1 | locus YHR129C, strain ARP1, active compounds read low 1 | locus YHR142W, strain chs7, active compounds read low 0.967 | locus YHR200W, strain rpn10, active compounds read low 0.985 | locus YIL066C, strain RNR3, active compounds read low 0.997 | locus YIL073C, strain SPO22, active compounds read low 0.938 | locus YIL125W, strain kgd1, active compounds read low 1.01 | locus YIR030C, strain dcg1, active compounds read low 0.978 | locus YJL092W, strain hpr5, active compounds read low 0.988 | locus YJL095W, strain BCK1 (second series), active compounds read low 0.994 | locus YJL095W, strain BCK1, active compounds read low 0.986 and 0.963 | locus YJL115W, strain asf1, active compounds read low 0.977 | locus YJL129C, strain trk1, active compounds read low 0.983 | locus YJL134W, strain LCB3, active compounds read low 1.01 | locus YJL154C, strain vps35, active compounds read low 1.02 | locus YJL164C, strain tpk1, active compounds read low 0.993 | locus YJL166W, strain qcr8, active compounds read low 0.974 | locus YJL168C, strain set2, active compounds read low 0.999 | locus YJL187C, strain SWE1 (second series), active compounds read low 0.995 | locus YJL187C, strain SWE1, active compounds read low 0.987
